# Laboratory results from PubChem BioAssay (NCI).
# Compounds without any hit were thinned out: in the full panel of roughly 83,000, 20% have a hit.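 A percent growth of 40 corresponds to 60% growth inhibition; 0 means no net growth; -100 means all cells died. Active threshold: below 10.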 A number with no mark means an inactive call. Calls of active or inactive are those of the source.
# Tested on: MDA-MB-468 breast
# Assay: NCI-60 one-dose screen, 48 h (100 = growth as untreated, 0 = no growth, -100 = all killed)
# Details: 10 µM unless noted
row,Compound,growth
1,CN(C)C(=O)OCc1ccc2c(Cl)cc(Cl)c(O)c2n1,27%
2,Cc1ccccc1N1C(c2ccccc2)=NNC12C=CC(=O)c1c(O)cccc12 (stereo unspecified),88%
3,Cc1ccc(S(=O)(=O)n2cc(C(=O)C(=O)Nc3ccncc3)c3ccccc32)cc1,1.96% (active)
4,Cc1cc2nc(-c3c(N)ncc(C#N)c3-c3ccc(Cl)cc3)[nH]c2cc1C,66%
5,CCCCCCCCCCCCS(=O)CC(C)O (stereo unspecified),106%
6,O=c1ccc2c(ccc3ncccc32)o1,107%
7,O=C(Nc1ccc(Cl)cc1)Nc1ccc(Cl)c(C(F)(F)F)c1,10.3%
8,C=C=COc1cccc(/C(N)=N/C(N)=N/c2nc3ccccc3s2)c1,102%
9,N#CC1(C#N)C(c2cccs2)NC(c2cccs2)C1(C#N)C#N (stereo unspecified),104%
10,COC(=O)c1cc(-c2ccc(S(C)(=O)=O)cc2)[nH]c1N/N=C/c1c(Cl)cccc1Cl,15.7%
11,O=S(=O)(Oc1ccc(-c2cn3ccsc3n2)cc1)c1cccc(C(F)(F)F)c1,92.9%
12,CCC(CC)N1C(=O)/C(=c2\sc3n(c2=O)NC2C(N=3)N(CC)C(=O)N2CC)c2ccccc21 (stereo unspecified),79.9%
13,O=C1CCC(NC(=S)Nc2ccccc2)N1 (stereo unspecified),112%
14,Nc1c(C(=O)NC2CCCCC2)sc2nc3c(cc12)C(=O)CCC3,86.1%
15,COc1ccc(NC(=O)c2ccccc2-c2ccccc2)c(C(N)=O)c1,27.3%
16,COc1cc(-c2nc3cc(Cl)c(Cl)cc3[nH]2)ccc1OCC(=O)N=Nc1c(O)[nH]c2ccc([N+](=O)[O-])cc12,4.59% (active)
